Results taken from ChEMBL document CHEMBL3988442, “University of Dundee, Small-Polar-MMV Screening Library” (2021).
For some of these results: Potency and affinity values are given separately.

Tests used:
Design in all cases: scale not given: direction of the effect not stated beside the values
[1] = target: Protein translocase subunit SecA (Escherichia coli (strain K12)) (UniProt P10408); assay: Assay to Identify E. coli SecA ATPase Inhibitors; format: functional; conditions: 30 µM
[2] = target: T1, Ubiquitin-activating enzyme e1, putative (Leishmania donovani (strain BPK282A1)) (UniProt E9BSI1); assay: Leishmania donovani Ubiquitin Activating Enzyme (LdE1); format: functional; conditions: 30 µM
T1 sequence (whole entry): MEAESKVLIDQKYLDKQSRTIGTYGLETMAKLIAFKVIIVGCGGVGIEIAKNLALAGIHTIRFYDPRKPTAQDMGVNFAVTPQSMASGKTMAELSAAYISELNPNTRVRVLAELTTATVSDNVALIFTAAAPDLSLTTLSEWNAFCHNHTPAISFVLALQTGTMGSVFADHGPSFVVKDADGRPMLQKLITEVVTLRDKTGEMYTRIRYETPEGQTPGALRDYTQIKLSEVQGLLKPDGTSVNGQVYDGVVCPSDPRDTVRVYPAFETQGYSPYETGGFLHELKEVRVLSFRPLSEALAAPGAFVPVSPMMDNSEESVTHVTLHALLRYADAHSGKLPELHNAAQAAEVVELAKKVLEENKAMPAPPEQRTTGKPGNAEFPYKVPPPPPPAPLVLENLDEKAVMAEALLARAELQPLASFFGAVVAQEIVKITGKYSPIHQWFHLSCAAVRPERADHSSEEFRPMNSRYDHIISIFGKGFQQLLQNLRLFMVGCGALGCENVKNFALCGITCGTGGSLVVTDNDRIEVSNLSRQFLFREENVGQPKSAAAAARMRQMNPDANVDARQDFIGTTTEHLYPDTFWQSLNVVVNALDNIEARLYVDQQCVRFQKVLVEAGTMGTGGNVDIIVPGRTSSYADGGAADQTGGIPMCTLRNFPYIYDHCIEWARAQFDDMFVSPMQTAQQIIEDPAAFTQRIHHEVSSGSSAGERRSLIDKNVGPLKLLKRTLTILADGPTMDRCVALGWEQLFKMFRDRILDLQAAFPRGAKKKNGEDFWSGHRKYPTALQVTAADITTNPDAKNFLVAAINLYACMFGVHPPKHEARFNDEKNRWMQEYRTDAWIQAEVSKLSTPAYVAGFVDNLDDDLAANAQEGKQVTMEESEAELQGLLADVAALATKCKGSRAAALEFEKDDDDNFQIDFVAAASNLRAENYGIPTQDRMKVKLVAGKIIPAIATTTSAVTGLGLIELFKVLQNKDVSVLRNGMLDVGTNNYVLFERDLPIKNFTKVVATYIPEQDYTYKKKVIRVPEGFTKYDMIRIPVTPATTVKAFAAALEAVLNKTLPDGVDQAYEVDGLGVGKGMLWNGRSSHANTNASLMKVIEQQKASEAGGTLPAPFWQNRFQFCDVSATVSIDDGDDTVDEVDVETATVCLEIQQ

[3] = target: AMP-activated protein kinase, AMPK (Homo sapiens) (UniProt P54646+O43741+P54619+Q9UGJ0+Q9Y478+Q13131+Q9UGI9); assay: AMP-dependent Kinase enzyme assay. An in vitro enzyme assay that detects ADP turnover that is directly proportional to AMPK activity. This uses naive AMPK that is activated during the assay with MK-8722; format: functional; conditions: 30 µM
[4] = target: Sialic acid-binding Ig-like lectin 9 (Homo sapiens) (UniProt Q9Y336); assay: Hs-Siglec9 ALPHAscreen SOP 20170721; conditions: 10 µM
Sequence of Sialic acid-binding Ig-like lectin 9 (Homo sapiens) (Q9Y336 whole entry): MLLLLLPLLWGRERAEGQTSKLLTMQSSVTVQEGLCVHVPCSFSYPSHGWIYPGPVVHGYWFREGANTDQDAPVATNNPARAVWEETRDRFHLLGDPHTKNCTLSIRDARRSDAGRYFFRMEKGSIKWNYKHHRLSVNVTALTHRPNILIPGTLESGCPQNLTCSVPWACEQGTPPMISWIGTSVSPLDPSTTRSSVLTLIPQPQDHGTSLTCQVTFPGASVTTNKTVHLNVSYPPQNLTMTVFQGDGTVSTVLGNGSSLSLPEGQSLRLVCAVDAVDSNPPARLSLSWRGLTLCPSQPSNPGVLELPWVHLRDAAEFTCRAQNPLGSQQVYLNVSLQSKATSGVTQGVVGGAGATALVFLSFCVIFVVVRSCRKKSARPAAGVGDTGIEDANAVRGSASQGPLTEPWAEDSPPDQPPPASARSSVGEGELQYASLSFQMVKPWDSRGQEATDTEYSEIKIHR

Trypanosoma cruzi = assay: Trypanosoma cruzi phosphomannomutase and mannose-1-phosphate guanylyltransferase assay; format: functional; conditions: 10 µM
[5] = target: T2, Arginase-2, mitochondrial (Homo sapiens) (UniProt P78540); assay: in vitro enzyme assay to detect the production of urea directly proportional to the activity of Arginase II; format: functional; conditions: 33.3 µM; also: in the data most compounds retested in dose-response had high values
T2 sequence (whole entry): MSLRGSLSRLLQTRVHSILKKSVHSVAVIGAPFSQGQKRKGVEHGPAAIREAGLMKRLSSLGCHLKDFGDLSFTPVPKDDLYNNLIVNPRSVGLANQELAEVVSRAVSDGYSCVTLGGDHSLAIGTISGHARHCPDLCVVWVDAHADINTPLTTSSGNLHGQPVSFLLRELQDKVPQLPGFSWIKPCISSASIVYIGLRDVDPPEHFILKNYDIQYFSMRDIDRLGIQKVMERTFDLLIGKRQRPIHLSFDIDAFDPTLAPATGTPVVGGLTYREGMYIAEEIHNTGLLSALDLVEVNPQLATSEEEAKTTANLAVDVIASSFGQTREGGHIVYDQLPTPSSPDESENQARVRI

[6] = target: T3, Proteasome subunit beta (Trypanosoma cruzi) (UniProt O96673); assay: Trypanosoma cruzi proteasome chymotrypsin-like activity (TcProtChymo) assay.; also: in the data most compounds retested in dose-response had high values; format: functional; conditions: 9.37 µM
T3 sequence (whole entry): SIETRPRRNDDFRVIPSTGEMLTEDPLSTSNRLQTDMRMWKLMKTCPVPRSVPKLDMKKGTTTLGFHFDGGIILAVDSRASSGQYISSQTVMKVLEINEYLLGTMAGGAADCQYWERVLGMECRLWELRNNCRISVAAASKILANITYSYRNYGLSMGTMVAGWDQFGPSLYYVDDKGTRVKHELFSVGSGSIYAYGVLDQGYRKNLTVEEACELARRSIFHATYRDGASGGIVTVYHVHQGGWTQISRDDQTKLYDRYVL

Homo sapiens = species on record: Homo sapiens; assay: To identify inhibition of the IFN signalling (Jak-Stat) pathway via expression of an eGFP reporter gene under the control of an IFN-stimulated response element (ISRE) containing MxA promoter.; format: functional; conditions: 30 µM
[7] = target: T4, Tyrosyl-tRNA synthetase, putative (Trypanosoma cruzi (strain CL Brener)) (UniProt Q4DSP6); assay: Trypanosoma cruzi tyrosyl tRNA synthetase (TcYRS) _High Tyrosine SOP; format: functional; conditions: 30 µM; also: in the data most compounds retested in dose-response had high values
T4 sequence (whole entry): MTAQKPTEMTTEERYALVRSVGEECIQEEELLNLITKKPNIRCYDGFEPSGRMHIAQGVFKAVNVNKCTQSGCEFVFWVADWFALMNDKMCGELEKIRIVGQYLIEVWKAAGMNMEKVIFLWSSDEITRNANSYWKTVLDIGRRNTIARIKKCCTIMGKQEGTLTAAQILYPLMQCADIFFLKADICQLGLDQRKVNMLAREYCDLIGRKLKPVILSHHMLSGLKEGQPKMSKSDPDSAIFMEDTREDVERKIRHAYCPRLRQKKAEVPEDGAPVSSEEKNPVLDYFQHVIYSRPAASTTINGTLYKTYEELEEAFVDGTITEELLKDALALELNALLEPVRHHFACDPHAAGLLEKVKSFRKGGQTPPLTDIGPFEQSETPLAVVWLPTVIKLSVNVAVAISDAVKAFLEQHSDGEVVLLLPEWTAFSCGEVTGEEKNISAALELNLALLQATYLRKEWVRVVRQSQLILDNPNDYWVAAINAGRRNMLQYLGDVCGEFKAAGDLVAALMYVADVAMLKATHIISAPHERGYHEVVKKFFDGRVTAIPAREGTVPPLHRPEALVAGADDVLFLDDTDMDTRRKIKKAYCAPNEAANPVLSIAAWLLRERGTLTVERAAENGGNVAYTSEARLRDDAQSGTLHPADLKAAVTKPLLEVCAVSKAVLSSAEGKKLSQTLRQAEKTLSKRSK

[8] = target: T4, Tyrosyl-tRNA synthetase, putative (Trypanosoma cruzi (strain CL Brener)); assay: Trypanosoma cruzi tyrosyl tRNA synthetase (TcYRS) SOP; format: functional; conditions: 30 µM
[9] = target: Chromo domain-containing protein 1 (Saccharomyces cerevisiae (strain ATCC 204508 / S288c) (Baker's yeast)) (UniProt P32657); assay: ScCHD-1 Enzyme Inhibition Assay; format: functional; conditions: 30 µM; also: in the data most compounds retested in dose-response had high values
Sequence of Chromo domain-containing protein 1 (Saccharomyces cerevisiae (strain ATCC 204508 / S288c) (Baker's yeast)) (P32657 whole entry, the tested form may be a part): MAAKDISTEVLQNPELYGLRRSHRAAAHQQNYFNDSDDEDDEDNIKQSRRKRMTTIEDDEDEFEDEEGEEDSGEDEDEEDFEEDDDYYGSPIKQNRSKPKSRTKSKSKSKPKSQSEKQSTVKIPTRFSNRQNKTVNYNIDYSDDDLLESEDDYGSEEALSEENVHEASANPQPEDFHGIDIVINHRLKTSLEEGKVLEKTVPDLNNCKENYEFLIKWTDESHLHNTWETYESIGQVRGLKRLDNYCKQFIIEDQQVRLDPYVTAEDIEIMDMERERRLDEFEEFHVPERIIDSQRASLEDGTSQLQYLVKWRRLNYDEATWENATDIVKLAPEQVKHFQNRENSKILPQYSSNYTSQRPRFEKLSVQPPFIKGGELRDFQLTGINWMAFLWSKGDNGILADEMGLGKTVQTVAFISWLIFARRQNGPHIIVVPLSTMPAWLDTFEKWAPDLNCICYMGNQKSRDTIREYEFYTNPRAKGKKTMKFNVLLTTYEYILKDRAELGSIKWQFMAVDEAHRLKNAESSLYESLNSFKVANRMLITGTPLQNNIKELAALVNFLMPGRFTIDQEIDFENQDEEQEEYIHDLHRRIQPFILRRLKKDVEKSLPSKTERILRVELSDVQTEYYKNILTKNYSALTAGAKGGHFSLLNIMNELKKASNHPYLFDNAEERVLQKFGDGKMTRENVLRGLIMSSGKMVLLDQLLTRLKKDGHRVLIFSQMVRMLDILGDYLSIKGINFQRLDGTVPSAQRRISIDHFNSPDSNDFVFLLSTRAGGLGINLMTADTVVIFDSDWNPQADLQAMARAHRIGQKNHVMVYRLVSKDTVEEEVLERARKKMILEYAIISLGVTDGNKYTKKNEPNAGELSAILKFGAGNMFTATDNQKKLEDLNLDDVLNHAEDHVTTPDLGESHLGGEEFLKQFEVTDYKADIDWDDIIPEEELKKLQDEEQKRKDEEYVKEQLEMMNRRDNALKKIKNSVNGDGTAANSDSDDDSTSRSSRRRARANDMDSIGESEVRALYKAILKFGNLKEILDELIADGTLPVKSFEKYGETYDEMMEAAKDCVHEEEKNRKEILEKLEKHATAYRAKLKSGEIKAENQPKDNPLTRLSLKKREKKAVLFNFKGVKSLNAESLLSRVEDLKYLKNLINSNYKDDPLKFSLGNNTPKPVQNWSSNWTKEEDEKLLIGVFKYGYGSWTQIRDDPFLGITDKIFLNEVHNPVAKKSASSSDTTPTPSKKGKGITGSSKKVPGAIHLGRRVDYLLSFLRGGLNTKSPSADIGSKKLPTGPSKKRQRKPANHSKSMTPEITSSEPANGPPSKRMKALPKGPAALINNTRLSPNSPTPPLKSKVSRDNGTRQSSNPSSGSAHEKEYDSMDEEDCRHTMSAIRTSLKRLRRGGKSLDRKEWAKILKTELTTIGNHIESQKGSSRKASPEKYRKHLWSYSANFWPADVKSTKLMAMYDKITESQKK

Sequence of Protein translocase subunit SecA (Escherichia coli (strain K12)) (P10408 whole entry): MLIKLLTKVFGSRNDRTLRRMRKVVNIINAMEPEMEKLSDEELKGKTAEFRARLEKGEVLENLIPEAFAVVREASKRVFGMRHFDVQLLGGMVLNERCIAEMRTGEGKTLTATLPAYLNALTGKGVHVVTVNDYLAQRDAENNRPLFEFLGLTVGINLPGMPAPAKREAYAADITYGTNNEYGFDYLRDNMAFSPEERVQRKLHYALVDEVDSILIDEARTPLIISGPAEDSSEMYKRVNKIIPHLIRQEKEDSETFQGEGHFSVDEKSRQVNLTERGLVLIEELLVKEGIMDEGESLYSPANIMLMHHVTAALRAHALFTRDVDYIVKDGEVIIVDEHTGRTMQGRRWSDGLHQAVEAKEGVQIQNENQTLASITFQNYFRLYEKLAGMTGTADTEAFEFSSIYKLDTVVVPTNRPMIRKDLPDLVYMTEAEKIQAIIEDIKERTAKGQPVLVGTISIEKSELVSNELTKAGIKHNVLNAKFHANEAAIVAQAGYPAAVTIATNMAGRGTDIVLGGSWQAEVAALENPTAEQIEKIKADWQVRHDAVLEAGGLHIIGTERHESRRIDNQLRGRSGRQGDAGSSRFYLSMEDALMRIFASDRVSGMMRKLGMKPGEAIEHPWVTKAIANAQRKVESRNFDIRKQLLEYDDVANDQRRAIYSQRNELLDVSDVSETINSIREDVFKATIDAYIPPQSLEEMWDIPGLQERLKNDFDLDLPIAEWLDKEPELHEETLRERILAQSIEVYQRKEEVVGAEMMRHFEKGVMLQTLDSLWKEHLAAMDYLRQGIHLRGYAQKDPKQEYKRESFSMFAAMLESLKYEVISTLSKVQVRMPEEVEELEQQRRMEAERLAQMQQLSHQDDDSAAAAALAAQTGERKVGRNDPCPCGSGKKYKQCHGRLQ

Row | Compound | Percent Effect [1] [%] | Percent Effect [2] [%] | Percent Effect [3] [%] | Percent Effect [4] [%] | Percent Effect (Trypanosoma cruzi) [%] | Percent Effect [5] [%] | Percent Effect [6] [%] | Percent Effect (Homo sapiens) [%] | Percent Effect [7] [%] | Percent Effect [8] [%] | Percent Effect [9] [%]
1 | Cc1ccc(CCC(=O)N(C)CCN2CCOCC2)c(C)c1 | -0.772 | -5.26 | 4.45 | 4.55 | -0.487 | -7.1 | 17 | -17.1 | 6.38 | 5.2 | 4.92
2 | c1cc2nc(C3CCN(CC4CC4)CC3)nn2cc1N1CCCC1 | -0.605 | 11 | -111 | 9.79 | 0.595 | 0.399 | 11.4 | 7.29 | 13.5 | -1.24 | -6.62
3 | O=C(NC1CC1)[C@@H]1CCO[C@@H]2CCN(C3CCOCC3)C[C@@H]21 | 1.01 | 2.6 | -0.255 | 5.79 | 6.98 | -13.8 | 3.49 | -21.6 | 1.07 | 1.24 | -7.95
4 | O=C(NCc1ccncc1)N(Cc1ccccc1F)C1CC1 | -6.03 | 18.7 | -7.25 | 29.6 | 10.2 | 51 | 17.1 | 5.89 | 2.73 | 16.1 | -6.63
5 | COCCOc1ccc(NC(=O)C2CC(=O)N(C)C2)cn1 (stereo unspecified) | 0.0993 | 12.7 | -16.4 | -3.76 | -5.95 | 6.46 | 1.06 | 23.3 | 1.48 | 11.4 | -5.38
6 | CC1CCc2nc(O)c(C(=O)NCCN(C)C)cc2C1 (stereo unspecified) | -6.34 | 4 | -0.0231 | 6.09 | 1.38 | -6.51 | 14.8 | -2.83 | 1.06 | 2.56 | -5.39
7 | CCCS(=O)(=O)Nc1ccc2c(c1)OCC(C)(C)C(=O)N2C | -0.588 | 11 | -6.5 | 1.41 | -5.09 | -2.27 | 12.6 | 8.18 | 2.15 | 10 | -5.87
8 | CNC(=O)[C@H]1CO[C@H]2CCN(Cc3ccc4ccccc4n3)C[C@H]2C1 | -4.79 | 8.11 | 7.95 | -3.25 | -3.62 | 9.87 | 18.8 | -14.1 | 2.16 | 15.4 | 1.01
9 | O=C([C@@H]1CC[C@@H]2[C@@H](CCN2Cc2ccoc2)O1)N1CCCC1 | -5.35 | 13.5 | -5.44 | 27.1 | 0.684 | 4.71 | 17.9 | -10.1 | 7.53 | 13.6 | -3.6
10 | Cn1ccnc1CN(CCCO)C1CCCc2ccccc21 (stereo unspecified) | -5.87 | 5.26 | 3.03 | 9.71 | 0.876 | -2.37 | 3.55 | 18.1 | 3.19 | 7.79 | -0.447
11 | c1cnc(-c2cnc(N3CCSCC3)nc2C2CC2)cn1 | -4.23 | 2.67 | 12.3 | 6.16 | -3.94 | -0.699 | 3.44 | 16 | 1.06 | 8.97 | -0.826
